What all share (assay): NCI-60 one-dose screen, 48 h (100 = growth as untreated, 0 = no growth, -100 = all killed)
Test [1] concerns DU-145 prostate.
The subject of test [2] is K-562 leukemia.
Test [3] relates to MALME-3M melanoma.
For test [4], the system named is MDA-MB-231 breast.
The test system of test [5] is RXF 393 renal.
The test system of test [6] is SF-268 CNS.
Test [7] has as its system SF-295 CNS.
In test [8] the test system is SF-539 CNS.
Test [9] has as its system UACC-257 melanoma. Conditions: 10 µM unless noted.
Test [10] has as its system M14 melanoma.
The subject of test [11] is HCT-15 colon.
The test system of test [12] is HT29 colon.
Test [13] relates to SNB-75 CNS.
Test [14] relates to SNB-19 CNS.
Test [15] deals with U251 CNS. Conditions: 10 µM unless noted.
In test [16] the test system is PC-3 prostate. Conditions: 10 µM unless noted.
In test [17] the test system is SK-MEL-5 melanoma.
Test [18] concerns UACC-62 melanoma.
Test [19] relates to LOX IMVI melanoma. The note with it: 10 µM unless noted.
The subject of test [20] is SK-MEL-28 melanoma.

Structures are written as SMILES. Several values for one entry are separate records, joined by “and”; a condition that tells them apart may be missing. Equal entries are not always repeated. Compounds without any hit were thinned out: in the full panel of roughly 83,000, 20% have a hit.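 96-well plates, one dose, 48 hours. Percent growth reported; active if below 10.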 A number with no mark means an inactive call. Activity calls are given as the source filed them.

Consider `CN=C(N)N/N=C(\C)c1ccc2c(c1)Cc1cc(/C(C)=N/NC(N)=NC)ccc1-2`, for which the growth in [1] (10 µM unless noted) is -35.5% (active); in test [2] (10 µM unless noted), -7.26% (active); in test [3] (10 µM unless noted), -65.5% (active); in [4] (10 µM unless noted), -33.8% (active); in test [5] (10 µM unless noted) it was -21.2% (active); in test [6] (10 µM unless noted), -61% (active). The growth in [7] (10 µM unless noted) was -28.1% (active); in test [8] (10 µM unless noted), -89% (active); in test [9], 56.5%; in [10] (10 µM unless noted) it was -85.7% (active); in [11] (10 µM unless noted), 2.4% (active); in test [12] (10 µM unless noted), -49.7% (active). Besides, the growth was -46.5% (active) in test [13] (10 µM unless noted); -43.6% (active) in test [14] (10 µM unless noted); -78.9% (active) in [15]; 15.9% in test [16]; -89.9% (active) in test [17] (10 µM unless noted); -78.3% (active) in test [18] (10 µM unless noted). Also, the growth in test [19] was -49.3% (active); in test [20] (10 µM unless noted) it was -64.7% (active).

In the case of `O=[N+]([O-])c1ccc(N=Nc2ccc(O)cc2O)cc1`, the growth in [1] (10 µM unless noted) is 83.2%; in test [2] (10 µM unless noted), 20.6%; in [3] (10 µM unless noted) it was 72.5%; in test [4] (10 µM unless noted), 47.4%; in [5] (10 µM unless noted), 20.6%; in test [6] (10 µM unless noted), 78%. Moreover, the growth in [7] (10 µM unless noted) was 50.6%; in [8] (10 µM unless noted), 37.7%; in [9] it was 43.7%; in test [10] (10 µM unless noted), 51.3%; in test [11] (10 µM unless noted), 36.9%; in test [12] (10 µM unless noted), 75.7%. Further, the growth in test [13] (10 µM unless noted) was 70.3%; in test [14] (10 µM unless noted), 53.7%; in [15], 38.4%; in test [16], 32.1%; in test [17] (10 µM unless noted), 43.3%; in [18] (10 µM unless noted) it was 36.4%. Besides, the growth in test [19] was 51.8%; in test [20] (10 µM unless noted), 44.2%.

`O=C(/C=C/C=C/c1ccccc1)c1ccco1`: the growth in test [1] (10 µM unless noted) was 99.7%; in test [2] (10 µM unless noted) it was 43%; in [3] (10 µM unless noted), 113%; in [4] (10 µM unless noted), 102%; in test [5] (10 µM unless noted) it was 46%; in [6] (10 µM unless noted) it was 91.5%. Moreover, the growth was 112% in test [7] (10 µM unless noted); 106% in [8] (10 µM unless noted); 108% in [9]; 93.9% in test [10] (10 µM unless noted); 92.2% in [11] (10 µM unless noted); 85.4% in test [12] (10 µM unless noted). Further, the growth in test [13] (10 µM unless noted) is 83%; in test [14] (10 µM unless noted) it was 92.5%; in test [15] it was 56.4%; in test [16] it was 85.9%; in test [17] (10 µM unless noted), 91.1%; in test [18] (10 µM unless noted) it was 72.1%. The growth in [19] was 64.8%; in test [20] (10 µM unless noted) it was 123%.

Regarding `COc1ccc(-c2cscc2N)cc1`, the growth in test [1] (10 µM) is 83.3%; in [1] (100 µM) it was 69.8%; in [2] (10 µM), 54.4%; in test [2] (100 µM), 22.9%; in test [3] (10 µM), 138%; in test [3] (100 µM), 66.9%. For the same molecule, the growth is 55.3% in test [4] (10 µM); 50.8% in test [4] (100 µM); 106% in [5] (10 µM); 89.5% in test [5] (100 µM); 91% in [6] (10 µM); 41.3% in [6] (100 µM). The growth in test [7] (10 µM) is 54.1%; in test [7] (100 µM) it was 40.9%; in test [8] (10 µM), 78.7%; in test [8] (100 µM), 44.3%; in test [9], 41.2% [100 µM]; in test [10] (10 µM), 76.1%. In addition, the growth in [10] (100 µM) is 43.4%; in test [11] (10 µM), 63.1%; in test [11] (100 µM), 63.9%; in test [12] (10 µM) it was 97.7%; in test [12] (100 µM) it was 52%; in test [13] (10 µM), 88.8%. Besides, the growth in [13] (100 µM) was 51.9%; in test [14] (10 µM), 82.9%; in test [14] (100 µM), 57.6%; in test [15] it was 38.5% [100 µM]; in test [17] (10 µM) it was 48.8%; in test [17] (100 µM), 33.1%. Further, the growth was 43.4% in test [18] (10 µM), -9.3% (active) in [18] (100 µM), 96.4% in [20] (10 µM) and 51.4% in test [20] (100 µM).

As to `O=C(Oc1cccc2cccnc12)c1ccccc1`, the growth in test [1] (10 µM unless noted) was 92.9% and 107%; in test [2] (10 µM unless noted), 48.5%; in test [3] (10 µM unless noted), 89.8% and 99%; in [4] (10 µM unless noted), 84.5% and 104%; in [5] (10 µM unless noted), 99.5% and 108%; in [6] (10 µM unless noted), 87.1% and 102%. For the same molecule, the growth was 97.5% and 98.7% in test [7] (10 µM unless noted); 97.9% and 106% in test [8] (10 µM unless noted); 86% and 96.8% in test [9]; 83.2% and 96.9% in test [10] (10 µM unless noted); 77.6% and 101% in test [11] (10 µM unless noted); 87.1% and 99.8% in test [12] (10 µM unless noted). The growth was 85.4% and 96.2% in [13] (10 µM unless noted); 93.7% and 108% in test [14] (10 µM unless noted); 82.8% and 113% in [15]; 81.1% and 93.8% in [16]; 105% and 100% in test [17] (10 µM unless noted); 97.6% and 106% in [18] (10 µM unless noted). Moreover, the growth is 70% and 100% in test [19]; 82.4% and 103% in test [20] (10 µM unless noted).
